Our source for the binding signal values is paper PMC7819943, “Rice protein-binding microarrays: a tool to detect cis-acting elements near promoter regions in rice”.

In all, about 35,000 sequences were measured (“fluorescence intensity (a.u.)”: median about 10,000, highest 2% from about 52,000 on). The full list was thinned out, with the highest values kept by preference.

This assay has as its target T1, OsWOX13 (Oryza sativa, UniProt Q5QMM3 1-267).
T1 sequence: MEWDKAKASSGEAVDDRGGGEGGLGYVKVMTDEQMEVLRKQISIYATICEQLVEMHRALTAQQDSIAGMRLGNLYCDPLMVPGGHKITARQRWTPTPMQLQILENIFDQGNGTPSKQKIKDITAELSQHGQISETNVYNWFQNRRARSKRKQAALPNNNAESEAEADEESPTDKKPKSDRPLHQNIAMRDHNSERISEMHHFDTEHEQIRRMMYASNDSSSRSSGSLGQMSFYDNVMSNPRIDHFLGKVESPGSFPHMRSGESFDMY
The assay can be described thus: protein-binding microarray (RPBM); PBS, 2% BSA, 51.3 ng/ul salmon testes DNA, 50 uM zinc acetate, 200 nM TF, 25 C, 1 h; high values mean tight binding. The settings on record: protein: recombinant; tags: N-terminal polyhistidine and DsRed monomer fusion (pET32a); label: CyDye5-dUTP incorporated in the synthesized complementary strand; 3' TTTTT single-stranded linker to array surface; dsDNA, one strand shown. Summed up: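 In PBS with 2% BSA, salmon testes DNA and 50 µM zinc acetate, 200 nM protein was incubated on a custom Agilent array at 25 °C for 1 h and then washed off. The array had been made double-stranded by primer extension with Cy5-dUTP and blocked with 2% BSA. The proteins were transcription factors fused N-terminally to polyhistidine and DsRed, expressed in E. coli BL21-CodonPlus and purified on Ni–NTA. The binding signal is per-feature fluorescence intensity (arbitrary units) from an Axon 4000B scanner.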
On to “CTAATCTAATCATCGGATTAGGAAATAAGTAAGCAAACAACGGAGTCACCTAGTGCAG”, for which the binding signal is 6880 fluorescence intensity (a.u.). Regarding “AAGACTAAAGGCTCAATTGATTGGACGGGAGATATGAAAACGGAGTCACCTAGTGCAG”, the binding signal is 9490 fluorescence intensity (a.u.). As to “TTGCTTTAACTAGCTGCTTAATTATATGTTCTTTGTATTTCGGAGTCACCTAGTGCAG”, the binding signal is 5230 fluorescence intensity (a.u.).

On to “CATCTAATTTAAATTTAAATGTTTTAAAAGATAGAGACGTCGGAGTCACCTAGTGCAG”, for which the binding signal was 52400 fluorescence intensity (a.u.). “ACTGATGAAATATCAAAGTGATTGTCAGACAAAGCGCCATCGGAGTCACCTAGTGCAG”: the binding signal was 25800 fluorescence intensity (a.u.). Under “TGATTTGGCTGATTAGATGCAATTTAGTCCTGCCACTGTGCGGAGTCACCTAGTGCAG” stands 16900 fluorescence intensity (a.u.). With “TTACAAGACTTTCAATTATTATCCACATTTATATAGATGTCGGAGTCACCTAGTGCAG”, the binding signal is 7150 fluorescence intensity (a.u.). In the case of “GGAGTGCAAATTAGTCCGGATTTTACTGAATATTGATAACCGGAGTCACCTAGTGCAG”, the binding signal was 3300 fluorescence intensity (a.u.).

Take “AATCCTCTTAATTATTATTAGCGGTTCGTCCTATGATCTTCGGAGTCACCTAGTGCAG”: the binding signal is 7080 fluorescence intensity (a.u.). Under “AAAATCACTGGATTAATTGATTGCGTCGTACTATCATTGCCGGAGTCACCTAGTGCAG” stands 64600 fluorescence intensity (a.u.); under “GATTAATTAGACTTAATAAATTTGTCTCACGGTTTACGGACGGAGTCACCTAGTGCAG”, 40500 fluorescence intensity (a.u.). Consider “ATAGTTAACAAAATTTGACAGCAAACTAAATGTAACCATTCGGAGTCACCTAGTGCAG”, for which the binding signal was 27800 fluorescence intensity (a.u.). In the case of “TTGATTGGATAATTTTGTGGTTTGGGAAGAAATGGTGATGCGGAGTCACCTAGTGCAG”, the binding signal is 64000 fluorescence intensity (a.u.). For “CCTGGCTGATCGATAATTAATCCGTCCTCGCCGTCGCCATCGGAGTCACCTAGTGCAG”, the binding signal was 15400 fluorescence intensity (a.u.). Consider “CTCAAAATTTAAATTTAAGGTTAAAAGTTAAAATTTTACGCGGAGTCACCTAGTGCAG”, for which the binding signal is 21200 fluorescence intensity (a.u.).

Regarding “CATTGATAGATTGCAAAAGCTAGCTGTCTGGGAGATGGTGCGGAGTCACCTAGTGCAG”, the binding signal is 49500 fluorescence intensity (a.u.). Under “TCTGATAGCTTGTGAGGGTTTCATTCATCCTCTGCTAGTGCGGAGTCACCTAGTGCAG” stands 6630 fluorescence intensity (a.u.); under “GTAAATTGTTTACTATCGAATGTACATGCTATATATATTGCGGAGTCACCTAGTGCAG”, 20400 fluorescence intensity (a.u.). Under “ACCCAGTAATTTCCAAATCTAAAGATAGGAGATTTTAGGACGGAGTCACCTAGTGCAG” stands 6740 fluorescence intensity (a.u.); under “ATTAATTAATTAGTCGGCCAACCTAGCTGTTGACTGGGAACGGAGTCACCTAGTGCAG”, 55900 fluorescence intensity (a.u.). Under “TTGAGTCTAATTAGTCCATGATTAGCCATAAGTGCTACAGCGGAGTCACCTAGTGCAG” stands 30600 fluorescence intensity (a.u.); under “AATAACTAATTGCATAGATTGTGACTAATTTGCGATGCGACGGAGTCACCTAGTGCAG”, 55200 fluorescence intensity (a.u.); under “GGTTCCACTATCAATCTTAGACAGTATAAACAGGTCAACACGGAGTCACCTAGTGCAG”, 5380 fluorescence intensity (a.u.). In the case of “GATGGTCTATTAGTCCGTGATTAATTAAGTATTAGCTATTCGGAGTCACCTAGTGCAG”, the binding signal was 8910 fluorescence intensity (a.u.).

For “GCTGATTGATTCATTCTGATCTGAACATATAGACAACCATCGGAGTCACCTAGTGCAG”, the binding signal was 54700 fluorescence intensity (a.u.). Take “TTAATTAGGAGATATTGATTGATAAACGTACCTCTTGGTGCGGAGTCACCTAGTGCAG”: the binding signal is 65300 fluorescence intensity (a.u.). As for “ACTAATTATAAATCAGAACGATTTATTAACTACTCAATAACGGAGTCACCTAGTGCAG”, the binding signal was 24400 fluorescence intensity (a.u.).

On to “TTCGAATCTCTGATTGGGAGTTCAGGTCAGAGACGTTCAGCGGAGTCACCTAGTGCAG”, for which the binding signal is 14700 fluorescence intensity (a.u.). As for “ATGCTTTGATTGAAATCAAGTACTCTGAAGCTAGTCATTCCGGAGTCACCTAGTGCAG”, the binding signal was 56700 fluorescence intensity (a.u.).

For the sequence “ACAAATTGGTCACTGGCTGAATAGTTTCTACATCAGTTAACGGAGTCACCTAGTGCAG”, the binding signal was 6570 fluorescence intensity (a.u.). Regarding “AAAATTGAAAGTTTGATTGAAATTAGAACGATGTGACGAACGGAGTCACCTAGTGCAG”, the binding signal was 35500 fluorescence intensity (a.u.). With “ACAACCAACTGATTGAAGACGTCCACGTGCTTCCTAAGATCGGAGTCACCTAGTGCAG”, the binding signal is 35200 fluorescence intensity (a.u.). Under “ATTTAATTTAATTTAATTGTTCCTCCTCTTCTTCTTCTCTCGGAGTCACCTAGTGCAG” stands 41000 fluorescence intensity (a.u.); under “TTTAGACAGTAATTAAAGTCGAATTACATTGCATTGTTCGCGGAGTCACCTAGTGCAG”, 40300 fluorescence intensity (a.u.); under “ATGTATATTAATTACTAGCCAAATGGTTAGCATGATTACTCGGAGTCACCTAGTGCAG”, 10900 fluorescence intensity (a.u.). The value for “CTCCGATTAATGTGGAAATTTCTAACCTCTACAGCGAACGCGGAGTCACCTAGTGCAG” was 6190 fluorescence intensity (a.u.). With “TTAATTGATCAATAATCACTGTTCCTTCTCAAGTAGTCAACGGAGTCACCTAGTGCAG”, the binding signal is 64600 fluorescence intensity (a.u.).

As to “ATTAATAATGTATAATTTATTTTAGTGGTATTAATGTTGTCGGAGTCACCTAGTGCAG”, the binding signal was 22400 fluorescence intensity (a.u.). As to “GTAAATTGGCATTGGTTTGATTTATGTTTGCAATGCAGCGCGGAGTCACCTAGTGCAG”, the binding signal was 58200 fluorescence intensity (a.u.). “AAATTTATAATTTTACAATAAATTTGATATTAAATTTGTACGGAGTCACCTAGTGCAG”: the binding signal is 12300 fluorescence intensity (a.u.). The value for “TTCGAAAATTACCTGTAACCTTCCATCCATCACACACACACGGAGTCACCTAGTGCAG” was 3500 fluorescence intensity (a.u.). On to “TTATATTAATTGATGGTCATTATTGTTGGAGATTATATTGCGGAGTCACCTAGTGCAG”, for which the binding signal is 60800 fluorescence intensity (a.u.). Under “TAGCCAATCTAATAGCTCATTCATATAATAATTACATACTCGGAGTCACCTAGTGCAG” stands 4410 fluorescence intensity (a.u.); under “TCTTGACACCGGCCGGATTGATCTATCATCCATCCATCGACGGAGTCACCTAGTGCAG”, 12300 fluorescence intensity (a.u.).

Turning to “CATAATTACCAGACATGTTAAATTTAATATATGGATGTATCGGAGTCACCTAGTGCAG”, the binding signal is 40800 fluorescence intensity (a.u.). Under “ATATGATATTTGTCCATCTTAATTGCTTATAAGCTGTATACGGAGTCACCTAGTGCAG” stands 5090 fluorescence intensity (a.u.). The value for “TTATGCATTAACAACGTAACTAATTTAATTTGATTAGTTTCGGAGTCACCTAGTGCAG” was 24000 fluorescence intensity (a.u.).
